Screening results from PubChem BioAssay.
Sampled rows, rich in hits. Any-hit rate of the full collection: about 1.2%.
PfHsp40 yeast = rescue of PfHsp40-mediated yeast toxicity. S. cerevisiae expressing PfHsp40, growth rescue, ATP luminescence. growth rescue, % at 12.5 µM. 340,000 compounds, 0.68% hits. AID 504582; in the data active means growth rescue above about 28%, passing the limit was not always enough;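 further: yeast W303a lacking pdr1 and pdr3 grown in galactose medium; growth measured after three days at 30 °C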
TcdB GH inh = inhibitors of Clostridioides difficile toxin B glycohydrolase. inhibition, % at 9.99 µM. 350,000 compounds, 0.24% hits. TcdB glycohydrolase enzymatic assay, plate reader. P18177. AID 652162; in the data active means inhibition above about 10%
Target sequence (P18177 whole entry, looked up): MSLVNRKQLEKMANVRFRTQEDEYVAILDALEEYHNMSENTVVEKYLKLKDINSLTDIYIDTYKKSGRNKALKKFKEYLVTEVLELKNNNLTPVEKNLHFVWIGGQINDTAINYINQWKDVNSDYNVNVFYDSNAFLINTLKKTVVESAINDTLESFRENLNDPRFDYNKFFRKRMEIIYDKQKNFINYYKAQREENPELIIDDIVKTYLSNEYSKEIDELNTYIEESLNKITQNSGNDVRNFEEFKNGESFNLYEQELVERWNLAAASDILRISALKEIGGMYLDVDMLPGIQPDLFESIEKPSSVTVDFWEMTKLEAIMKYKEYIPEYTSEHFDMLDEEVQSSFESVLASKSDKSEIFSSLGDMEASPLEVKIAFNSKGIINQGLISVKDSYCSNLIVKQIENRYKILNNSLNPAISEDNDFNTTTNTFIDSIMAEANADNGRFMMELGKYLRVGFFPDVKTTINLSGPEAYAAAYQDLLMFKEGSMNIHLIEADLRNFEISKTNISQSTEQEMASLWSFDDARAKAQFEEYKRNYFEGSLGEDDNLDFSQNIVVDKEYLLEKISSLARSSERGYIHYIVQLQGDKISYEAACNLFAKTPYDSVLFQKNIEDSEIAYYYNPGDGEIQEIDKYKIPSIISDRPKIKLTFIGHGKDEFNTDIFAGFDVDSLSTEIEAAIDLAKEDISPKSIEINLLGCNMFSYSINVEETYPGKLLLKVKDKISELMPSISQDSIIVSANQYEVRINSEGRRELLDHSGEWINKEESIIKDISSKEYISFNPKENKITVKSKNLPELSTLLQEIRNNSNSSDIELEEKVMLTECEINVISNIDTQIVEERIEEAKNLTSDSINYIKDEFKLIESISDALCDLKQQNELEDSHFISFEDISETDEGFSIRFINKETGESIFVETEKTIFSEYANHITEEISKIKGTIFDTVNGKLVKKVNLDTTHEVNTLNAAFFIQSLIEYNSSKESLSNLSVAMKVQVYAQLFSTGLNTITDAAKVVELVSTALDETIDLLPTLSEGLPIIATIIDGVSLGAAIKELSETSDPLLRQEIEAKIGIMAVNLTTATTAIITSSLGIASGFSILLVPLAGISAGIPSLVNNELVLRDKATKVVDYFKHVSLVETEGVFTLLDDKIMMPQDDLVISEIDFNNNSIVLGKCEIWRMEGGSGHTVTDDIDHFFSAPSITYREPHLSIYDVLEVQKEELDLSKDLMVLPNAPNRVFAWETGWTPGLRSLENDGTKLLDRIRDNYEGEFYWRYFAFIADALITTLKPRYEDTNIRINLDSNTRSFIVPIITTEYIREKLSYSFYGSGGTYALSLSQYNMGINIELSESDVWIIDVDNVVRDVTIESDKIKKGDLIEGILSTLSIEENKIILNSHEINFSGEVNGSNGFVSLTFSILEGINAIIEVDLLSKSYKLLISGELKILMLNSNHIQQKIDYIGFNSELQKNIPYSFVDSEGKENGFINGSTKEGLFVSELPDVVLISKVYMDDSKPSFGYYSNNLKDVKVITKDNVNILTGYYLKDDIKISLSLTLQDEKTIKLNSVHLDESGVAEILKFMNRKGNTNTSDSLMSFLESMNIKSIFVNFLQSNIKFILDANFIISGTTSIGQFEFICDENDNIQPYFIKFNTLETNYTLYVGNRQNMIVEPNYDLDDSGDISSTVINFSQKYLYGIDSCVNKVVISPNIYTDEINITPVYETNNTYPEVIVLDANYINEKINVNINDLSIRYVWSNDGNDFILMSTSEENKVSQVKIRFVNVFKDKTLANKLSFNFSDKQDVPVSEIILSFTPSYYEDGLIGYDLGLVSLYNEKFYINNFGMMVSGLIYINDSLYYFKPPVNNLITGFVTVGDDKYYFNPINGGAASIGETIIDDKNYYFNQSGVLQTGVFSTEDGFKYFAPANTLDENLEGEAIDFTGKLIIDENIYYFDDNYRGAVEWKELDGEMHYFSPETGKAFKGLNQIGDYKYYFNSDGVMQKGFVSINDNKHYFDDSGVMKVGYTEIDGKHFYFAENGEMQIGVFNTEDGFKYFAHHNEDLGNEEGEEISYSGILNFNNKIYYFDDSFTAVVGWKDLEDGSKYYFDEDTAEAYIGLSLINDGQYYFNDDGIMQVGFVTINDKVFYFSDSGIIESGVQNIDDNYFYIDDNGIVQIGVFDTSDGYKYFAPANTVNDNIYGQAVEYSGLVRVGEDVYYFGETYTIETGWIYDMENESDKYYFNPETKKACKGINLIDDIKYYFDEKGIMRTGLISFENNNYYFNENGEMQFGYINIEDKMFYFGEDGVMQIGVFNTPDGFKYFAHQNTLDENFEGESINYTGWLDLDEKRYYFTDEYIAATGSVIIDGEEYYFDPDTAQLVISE
Mtb BioA inh = BioA (M. tuberculosis) enzyme inhibition; purified M. tuberculosis BioA enzyme, plate reader; 360,000 compounds, 0.096% hits; inhibition, % at 9.99 µM; in the data active means inhibition above about 40%
Vc quorum ag = induces V. cholerae light production without autoinducers | AID 588436 | 350,000 compounds, 0.16% hits | V. cholerae BH1578 lux reporter, luminescence, 6 h | activation, % at 18.7 µM; in the data active means activation mostly above about 9.7%, no sharp cut-off
Yp Topo-I inh = inhibitors of Yersinia pestis topoisomerase I. Y. pestis Topo-I cleavage product accumulation, plate reader. activity, % at 10 µM. 360,000 compounds, 0.064% hits; in the data active means activity above about 50%, passing the limit was not always enough
VHR inh abs = DUSP3 (human) phosphatase inhibition | recombinant VHR phosphatase, pNPP absorbance | inhibition, % at 13.3 µM | 290,000 compounds, 0.52% hits; in the data active means inhibition above about 50%
Active calls of the source: *; i = inactive; · = no result shown.

SMILES	PfHsp40 yeast	TcdB GH inh	Mtb BioA inh	Vc quorum ag	Yp Topo-I inh	VHR inh abs
Nc1nonc1-n1nnc(C(=O)N/N=C/c2cccc(Cl)c2)c1CN1CCCC1	0	2	0	32*	6	·
CNC[C@H]1Oc2cc(C#CC3CCCC3)ccc2S(=O)(=O)N([C@@H](C)CO)C[C@H]1C	·	0	-7	·	·	·
C[C@H](NC(=O)c1cc2c(cn1)[nH]c1ccccc12)C(=O)O	0	0	3	i	-3	57*
Cc1ccc(C)c(Nc2ncccc2C(=O)NCc2cccs2)c1	3	3	-1	1	3	-2
[O-]/C(=C(\C(=S)Nc1ccc(SC(F)F)cc1)[n+]1cccc(CO)c1)c1ccc(Cl)s1	1	0	·	4	61*	48
COc1cc(S(=O)(=O)NC2CCCCC2C)ccc1Cl (stereo not drawn)	-2	·	1	-1	10	-4
O=C1NN(c2ccc(F)c(Cl)c2)C(=O)/C1=C\c1cccc(OC(=O)c2cccs2)c1	85*	·	-1	-1	-31	-14
Cc1ccc(CNC(=O)C2COc3ccccc3O2)cc1 (stereo not drawn)	103*	0	·	1	0	15
O=C(Nc1cccc2c1CCCC2)c1ccco1	0	1	·	-1	-7	-10
CC(C)(C)c1cc(NS(=O)(=O)c2ccc3c(c2)OCCO3)on1	0	·	0	-3	3	29
O=C(NCC[C@@H]1CC[C@H](NC(=O)c2ccccc2F)[C@@H](CO)O1)c1cnccn1	·	0	-1	·	·	·
CCn1nc(NC(=O)Cc2ccc(OC)cc2)c2cc3cc(C)ccc3nc21	-1	0	-3	i	-7	5
Cc1ccc(C(=O)NC(=O)OCCn2c(C)cnc2[N+](=O)[O-])cc1	-3	15*	·	i	7	30
CCN1CCN(CC(O)COCc2ccccc2)CC1 (stereo not drawn)	1	·	0	·	5	19
Cc1n[nH]c(=O)c2c1nnn2Cc1ccccc1Cl	-1	1	-7	1	4	19
O=C(c1ccccc1)c1coc2ccc(O)c(Cl)c12	0	12*	0	i	0	0
O=C(CN1CCc2ccccc2C1)Nc1ccc(F)cc1	1	1	-2	i	-1	17
O=C(COc1c(Br)cc(Br)c2cccnc12)N1CCc2ccccc2C1	12	2	2	-3	57*	19
COc1cc(/C=N/NC(=O)CCN2CCCCC2)ccc1O	3	10*	·	i	-6	7
CCn1c(=O)c(-c2cc(=O)[nH][nH]2)c(O)c2ccccc21	97*	-1	-1	-1	9	-3
O=[N+]([O-])c1nn(-c2ccc(Cl)cc2)n(O)c1=NCc1ccncc1	2	-1	1	8	-4	13
COCC#Cc1ccc2c(c1)O[C@H](CN(C)C(=O)CC1CC1)[C@@H](C)CN([C@H](C)CO)S2(=O)=O	·	12*	-1	·	·	·
C/C(=N\NC(=O)c1ccccc1OCCOc1ccccc1)c1ccccc1F	8	6	3	1	-8	·
O=C(N1CCN(c2cccc(Cl)c2)CC1)C1(S(=O)(=O)c2ccc(Cl)cc2)CC1	83*	·	·	0	9	-21
O=S(=O)(c1ccc(F)cc1)N1CCCC1	37*	0	-3	0	3	8
SMILES	PfHsp40 yeast	TcdB GH inh	Mtb BioA inh	Vc quorum ag	Yp Topo-I inh	VHR inh abs
CC(C)(C)S(=O)(=O)c1cnc(-c2ccc(Cl)cc2)nc1N	-1	1	·	0	-3	13
CC1(C)O[C@@H]2[C@H](O1)[C@@H](COS(=O)(=O)O)O[C@H]2n1c(=S)[nH]c2c(=O)[nH]c(N)nc21	-1	12*	-7	-1	0	·
CCOc1ccc(-n2c(SCC(=O)NC(C)CC)nc3n[nH]c(C)c3c2=N)cc1 (stereo not drawn)	0	·	-1	0	18	-2
Cc1ncoc1C(=O)NC1CC(C)(C)Cc2c1cnn2-c1ccc(F)cc1 (stereo not drawn)	0	1	2	-1	-5	53*
CC(C)(C)C1CCc2onc(C(=O)NCc3ccc(F)cc3)c2C1 (stereo not drawn)	7	·	-3	-2	18	19
CN(C)c1ccc(/C=C/C=C/c2sc3ccccc3[n+]2C)cc1	126*	5	0	-1	-20	-1
O=c1c2cc(Br)ccc2nc(-c2ccc(Cl)cc2)n1O	-1	-1	-2	1	8	52*
CCOC(=O)c1c(NC(=O)CCc2ccc(CC)o2)sc(C)c1C	0	0	2	i	57*	3
O=c1cc(CO)oc(C(Nc2ccccn2)c2ccc(C(F)(F)F)cc2)c1O (stereo not drawn)	128*	·	0	i	3	8
O=C(Cc1cccc(NC(=O)C2CCCN(C(=O)C3CCC3)C2)c1)Nc1cccc(C(=O)N2CCOCC2)c1 (stereo not drawn)	-2	1	-1	i	16	·
